In the library only some 5.7% were active in any assay of this set; here they are far more common.
hcDAF12 agonist: activators of H. contortus DAF-12 nuclear receptor; AID 652067; activation, % at 6.8 µM; HEK293 hcDAF-12 lit1-tk-luc reporter, luminescence; 0% DMSO, 100% Δ7-dafachronic acid; 1.4% of 370,000 active;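 active = activation above the mean of all tested compounds plus 3 SD, cut at about 5.5% in these data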;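 also: 100% = response to 3 µM Δ7-dafachronic acid high control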
hgDAF12 agonist: agonists of H. glycines DAF-12 nuclear receptor. HEK293 GAL4-hgDAF12 UAS-luciferase reporter, agonist luminescence; normalized to butyrate control. activation, % at 6.8 µM. 1.8% of 370,000 active;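 active = activation above a cutoff set at the mean of all screened compounds plus 3 SD, cut at about 10% in these data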;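 also: 0% = DMSO wells and 100% = sodium butyrate wells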
DAX1 inh-1: NR0B1 (DAX1) inhibition; AID 504766; inhibition, % at 6.75 µM; 0.99% of 340,000 active; HEK293 Gal4-DAX1 luciferase reporter, luminescence; P51843;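 active = inhibition above the mean over all tested compounds plus 3 SD, cut at about 4.2% in these data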;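 also: 0% = DAX1-transfected cells with DMSO and 100% = empty-vector control cells with DMSO; inhibition shows as a rise in luminescence from relieved DAX1 repression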
DAX1 inh-2: inhibitors of DAX1 repression of SF-1 activated StAR promoter; HEK293T StAR-luciferase reporter, SF-1/DAX-1 repression relief; inhibition, % at 6.8 µM; 1.1% of 370,000 active; AID 652010;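 active = inhibition above the mean over all tested compounds plus 3 SD, cut at about 3.6% in these data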;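 also: 0% = DAX-1 cells with DMSO and 100% = cells lacking DAX-1 with DMSO; higher inhibition means more luminescence from relief of DAX-1 repression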
AHR activator: human AHR activation; P35869; AHR-responsive luciferase reporter cells, luminescence; activation, % at 5 µM; 2.5% of 320,000 active; AID 2796; in the data active = activation above about 47%;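 also: 0% = vehicle wells and 100% = reference agonist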
ssDAF12 agonist: activators of S. stercoralis DAF-12 nuclear receptor. AID 652126. 1% of 370,000 active. activation, % at 6.8 µM. HEK293 ssDAF-12/GRIP1 lit1-tk-luc reporter, luminescence; % of 3 µM dafachronic acid response;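 active = activation above the mean over all tested compounds plus 3 SD, cut at about 0.9% in these data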;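 also: 0% = DMSO-only wells and 100% = 3 µM delta7-dafachronic acid wells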
An asterisk follows results filed as active; / = no result given.

SMILES	hcDAF12 agonist	hgDAF12 agonist	DAX1 inh-1	DAX1 inh-2	AHR activator	ssDAF12 agonist
CCOC(=O)Cc1c(C)nc2c(-c3ccc(Cl)cc3)cnn2c1C	-1.7	2.4	-0.3	0.3	65.2*	-1.3
CCC(=O)Nc1nc2ccc3sc(C)nc3c2s1	1.5	0.5	1.9	-0.4	68.7*	-1.7
CC(NC(=O)C12CC3CC(CC(C3)C1)C2)C(=O)NN=Cc1ccc([N+](=O)[O-])o1 (stereo not drawn)	0.6	-7.3	-1.3	-3.1	-1.6	1.6*
CCn1c(C)cc(/C=C2\NC(=O)N(Cc3ccccc3)C2=O)c1C	-1.9	0.2	1.1	-0.5	70.3*	-0.8
COc1ccc(S(=O)(=O)Nc2c(C(=O)O)[nH]c3ccccc23)cc1	5.1	2.3	0.5	0.2	14.6	0.4
O=C(Cc1ccccc1[N+](=O)[O-])NCc1ccc(Cl)cc1Cl	4.1	11.6*	0.9	3.4	7.4	0.8
CCCCN1C(=O)c2cccc3cc(O)cc(c23)C1=O	-1.9	-1.6	-2.1	-0.1	2.3	-1.8
Brc1ccc(C2=Nn3c(nnc3-c3n[nH]c4c3CCC4)SC2)cc1	-0.7	0.1	-1.9	-2.2	78.2*	-1.0
CCOc1ccc(NC(=O)N2CCc3ccccc3C2)cc1	-0.1	6.0	-1.0	2.6	66.9*	-0.2
O=C(CC1C(=O)NCCN1Cc1cccc(F)c1)NCCCOc1cccnc1 (stereo not drawn)	-1.8	-1.4	1.0	1.1	-0.7	-1.0
C=CCn1c(COc2ccccc2)nnc1SCc1ccc(C#N)cc1	-0.5	-0.4	0.0	-0.8	2.5	-1.1
Cc1ccc(NC(=O)C2=NNC(=O)CC2)cc1F	-0.2	3.5	2.0	0.8	0.6	-0.7
CCOCCc1nnc(NC(=O)C2CCN(C(=O)c3ccco3)CC2)s1	-0.5	0.3	-1.7	0.6	-0.1	-0.9
CCOc1ccc(N(CC(=O)NCCc2ccccc2)S(=O)(=O)c2ccccc2)cc1	-0.1	-0.2	-0.7	0.0	1.9	-1.3
COc1cccc(NC(=O)c2cccs2)c1	5.2	13.0*	-1.1	1.1	4.8	-0.6
O=C1CC2CCCN2C=C1I (stereo not drawn)	-0.8	-0.5	0.7	-0.5	0.0	-1.1
O=[N+]([O-])c1ccccc1S(=O)(=O)Oc1ccc(/C=N/n2cnnc2)cc1	3.0	7.7	1.8	-0.8	0.6	1.2*
O=C(Cn1c(SCC(=O)NC2CCCC2)nnc1-c1ccncc1)Nc1ccc2c(c1)OCO2	-1.2	0.0	-0.5	-1.1	66.2*	-1.3
O=C1Nc2ccccc2OC1CC(=O)N1CCOCC1 (stereo not drawn)	2.5	2.8	6.0*	0.9	2.4	-0.7
Brc1ccc(C2=CC(c3cccs3)n3ncnc3N2)cc1 (stereo not drawn)	0.3	1.5	0.4	-0.9	84.5*	0.3
O=C(/C=C/c1cccc(Cl)c1)Nc1ncccn1	1.2	7.5	1.2	0.2	64.1*	-1.3
CSc1ccc(Cl)c(C(=O)N2CCN(c3ncccn3)CC2)c1	-0.1	1.5	0.7	-0.9	1.3	-1.2
CCCc1cc(C(=O)NCc2cccs2)no1	4.2	8.0	1.3	2.2	2.9	2.0*
Cc1ccccc1Cn1c(=O)n(-c2ccccc2)c(=O)c2ccc(C(=O)NCc3ccco3)cc21	1.1	1.2	4.6*	0.4	0.4	-0.8
O=C(O)C1CC(C(=O)O)SS1 (stereo not drawn)	1.8	-0.3	1.7	0.0	/	0.6
SMILES	hcDAF12 agonist	hgDAF12 agonist	DAX1 inh-1	DAX1 inh-2	AHR activator	ssDAF12 agonist
O=C(Oc1ccc(Br)cc1C(=O)/C=C/c1ccccc1F)c1ccco1	4.2	6.0	0.9	-1.2	56.5*	-1.5
COc1ccc(-c2cc3ccccc3[nH]2)cc1	5.6*	9.5	3.2	1.7	20.7	-0.2
Cc1cc(C)c(C#N)c(Sc2ccccc2N)n1	4.3	1.5	1.0	0.5	48.7*	0.8
Cc1cc(NCCCN2CCOCC2)n2ncc(-c3ccccc3)c2n1	6.0*	10.7*	1.8	2.9	38.2	1.3*
CC(=O)c1cccc(N2C(=NC(=O)COc3ccccc3)SC3CS(=O)(=O)CC32)c1 (stereo not drawn)	-2.8	-2.6	0.9	0.4	-1.3	-0.6
COc1ccc(-c2nn(-c3ccccc3)cc2C(=O)N2CCN(C(=O)c3ccco3)CC2)cc1	-1.9	-0.5	-0.9	1.5	-0.1	-1.2
O=c1c2ccccc2nnn1CSc1nnnn1-c1ccc(O)cc1	4.2	-1.5	-0.1	-0.2	1.7	-1.8
CCCCNc1cccc2c1S(=O)(=O)N[C@H](C)CO2	0.6	2.1	/	-0.1	/	-0.8
COc1ccccc1NC(=O)c1ccc2c(c1)N(CC#N)C(=O)C(C)(C)O2	-0.1	-0.1	0.0	-0.2	62.0*	-1.3
CC(=O)N1CCN(S(=O)(=O)c2cccc(C(=O)OCC(=O)N(CCC#N)c3ccc(F)cc3)c2)CC1	-0.4	0.1	-0.4	-0.6	0.1	-2.2
C/C(=N\O)c1ccc2c3c([nH]c2c1)CCCC3	-0.8	11.3*	1.2	0.2	8.6	-1.3
COC(=O)c1ccccc1N/C=C/C(=O)c1ccc(Br)cc1	-0.1	8.8	1.1	1.1	5.6	-0.8
COc1ccc(-c2noc(CCC(=O)N3CCC(c4cc(C)ccc4C)CC3)n2)cc1	-1.6	3.7	-0.4	0.3	/	3.0*
O=C(O)CCC(=O)N1N=C(c2ccccc2)CC1c1ccc2c(c1)OCO2 (stereo not drawn)	5.7*	9.1	1.5	0.2	/	0.6
S=C(NCc1ccccc1)Nc1ccc(Oc2ccccc2)cc1	-1.0	0.7	-0.7	-0.5	74.4*	-0.6
CC(C)(C)c1ccc(C(=O)N/C(=C\c2cccc([N+](=O)[O-])c2)C(=O)Nc2cccc(C(=O)O)c2)cc1	-1.3	2.1	-2.3	-0.1	67.5*	-1.1
COc1ccc(CC(=O)NCC(=O)N/N=C/c2ccc(C)o2)cc1	0.2	-0.8	0.4	0.2	20.8	0.3
C#CCSc1nc(=O)c2cccnc2n1-c1ccc(C)cc1	-1.0	-2.9	4.5*	-0.5	-1.6	-2.0
CC(C)NC(=O)N1Cc2cc(C(=O)NC3CCC3)nc(-c3cccc(-c4cncnc4)c3)c2[C@H]1CCO	-0.4	-3.1	/	0.7	/	-0.9
O=C(/C=C/c1cccs1)Nc1cccnc1	2.6	8.2	-1.1	2.6	56.2*	-0.4
Cc1cc(NC(=O)C(=O)NCc2cccc(Cl)c2)no1	-1.8	1.5	5.5*	0.2	-1.1	-0.6
O=C(C[C@H]1C/C=C\C[C@H](Cc2ccc(F)cc2)C(=O)O[C@@H](c2ccccc2)CNC1=O)NCCO	-1.2	1.1	0.6	-0.2	-1.0	-1.1
